Measured values published in PubChem BioAssay AID504834 (National Center for Advancing Translational Sciences (NCATS), 2011).
The campaign covered roughly 320,000 compounds. About 22,000 (6.9%) were called active. Another 27% or so got no clear call; they are omitted. What follows is part of a selection rich in actives, with near analogues and random picks from the rest. Unmarked numbers belong to inactive results. Calls come from the whole dose curve; as a rule, active = well fitted inhibition curve with a large enough effect; inconclusive = small, poorly fitted or top-dose-only effect, or another doubt; inactive = no such curve, though single readings can be large or run the other way.

Assay: Primary qHTS for delayed death inhibitors of the malarial parasite plastid, 96 hour incubation
Details: P. falciparum luciferase reporter growth; series mostly up to 28.7 µM; activity change, negative = inhibition: at the top concentration
Text: The goal of this screen is to discover new antimalarial compounds that act by inhibiting the development of the apicoplast in the malarial parasite Plasmodium falciparum. The biochemical processes that make this organelle essential for erythrocytic stage parasites are not well understood. However, antibiotics such as azithromycin and tetracycline, which target the apicoplast translational machinery, have a potent antimalarial effect.
We have developed a cell-based assay that measures parasite growth based on the expression of an integrated copy of a firefly luciferase reporter. To detect small molecules that cause this "delayed death" phenotype, erythrocytes infected with the luciferase-expressing parasites were incubated with compounds for either one or two generations, corresponding to 48 and 96 hours, respectively. Compounds that inhibit parasite growth in the second generation, but not the first, should be enriched in antimalarials that target the apicoplast. Growth inhibition is detected by a decrease in luciferase activity.
Assay Provider: David Fidock and Eric Ekland, Columbia University
Keywords: NIH Roadmap, MLPCN, MLI, MLSMR, qHTS, NCGC, qHTS, malaria, luciferase, viability
Four microliters of infected erythrocytes (2% hematocrit, 0.05% parasitemia final concentration) in culture medium were dispensed and the plates incubated for 96 hours at 37 C in 5% CO2. Two microliters of luciferase detection reagent was added and luminescence was detected by a ViewLux (PerkinElmer) reader.
% is set by controls: 0 for no effect and ±100 for the full control effect; potency is the fitted concentration of half-maximal effect.

In order of falling “activity change, negative = inhibition” value:
1. Cc1csc2nc(COC(=O)c3cccc(N(C)C)c3)cc(=O)n12  175%
2. COc1ccc(CCN=C2SCC(=O)N2C)cc1OC  128%
3. COc1ccccc1CCNC(=O)C1CCN(C(=O)/C=C/c2ccccc2)CC1  118%
4. Cc1ccnc(NC(=O)CNC(=O)c2ccccc2)c1  112%
5. Cc1ccccc1N1CCN(C2CCCN(C(=O)c3ocnc3C)C2)CC1 (configuration not stated)  80.8%
6. NC(=O)c1nnsc1-c1ccc(-c2snnc2C(N)=O)cc1  79.6%
7. Cc1ccc(S(=O)(=O)n2cccc2CO)cc1  73.9%
8. Cc1ccc(-c2nnc(CN3CCN(C)CC3)o2)cc1  73.6%
9. O=C(CN1CCN(C2CCS(=O)(=O)C2)CC1)N1N=C(c2ccc(Cl)cc2)CC1c1ccco1 (configuration not stated)  70.1%
10. Nc1ccc(-c2nnc(-c3ccc(-c4ccccc4)cc3)o2)cc1  69.9%
11. CCC(CC)c1nnc(NC(=O)C2=COCCO2)s1  65.7%
12. O=C1COc2ccc(S(=O)(=O)Nc3ccc(OC(F)(F)F)cc3)cc2N1  61.4%
13. Cc1cc([N+](=O)[O-])ccc1NC(=O)C1CCCO1 (configuration not stated)  59.8%
14. CC1(C)O[C@@H]2[C@H](O1)[C@@H](COS(=O)(=O)O)O[C@H]2n1ccc(=O)[nH]c1=O  58.2%
15. O=C1N=C(N2CCOCC2)S/C1=C\C=C/c1ccccc1  56.5%
16. Nc1ccc(C(=O)NCc2ccccc2)cc1  52.7%
17. O=C(Cc1ccccc1Cl)N1CCOCC1  52%
18. Cc1ccsc1/C=C1\SC(N2CCOCC2)=NC1=O  51.5%
19. O=C(Cc1ccc(Cl)cc1)NC(=S)Nc1ccccc1O  45.3%
20. CN(C)S(=O)(=O)c1cccc(NC(=O)Cc2ccsc2)c1  44.5%
21. COc1ccc(NC(=O)CC(NC(C)c2ccccc2)C(=O)O)cc1 (configuration not stated)  44.3%
22. Cc1ccccc1OC(=O)Cn1c(C(F)(F)F)nc2ccccc21  42.4%
23. O=C(NCCc1c[nH]c2ccccc12)c1cccc(Br)c1  38.4%
24. Cc1ccc(-n2c(O)c(C=Nc3ccc(S(=O)(=O)Nc4ncccn4)cc3)c3ccccc3c2=O)cc1C  38.1%
25. CCOC(CNC(=O)C(=O)NCC(c1ccco1)N1CCN(c2ccc(OC)cc2)CC1)OCC (configuration not stated)  37.7%
26. CS(=O)(=O)N1CCc2cc(C(=O)Nc3ccccc3Br)ccc21  36.8%
27. CN(c1ccccc1)S(=O)(=O)c1cccc(C(=O)NNC(=O)c2ccncc2)c1  36%
28. CN(NS(=O)(=O)c1cccs1)c1ncc(C(F)(F)F)cc1Cl  35%
29. CCC1CCCCN1C(=O)CSc1nc2c(c(=O)n(C)c(=O)n2C)n1C (configuration not stated)  30.9%
30. COCCNc1ccc(-c2n[nH]c(=O)c3ccccc23)cc1[N+](=O)[O-]  28.5%
31. O=C(COC(=O)c1ncc(Cl)c(Cl)c1Cl)NCc1cccs1  26%
32. Cc1ccc(S(=O)(=O)NC(=O)COc2ccccc2C)cc1  23.8%
33. COc1ccc(CCNC(=O)c2nnc(CS(=O)(=O)c3ccccc3)o2)cc1OC  21.2%
34. Cc1c(C(N)=O)sc2ncn(CCOc3ccccc3)c(=O)c12  19.2%
35. COc1ccc(CCN2C(=O)C3CC=C(C)CC3C2=O)cc1OC (configuration not stated)  17.6%
36. CCC1(C)Cc2c(sc3[nH]c(=S)n(Cc4ccccc4)c(=O)c23)CO1 (configuration not stated)  16.8%
37. CCC(C)C(=O)Nc1ccccc1N1CCN(c2ccc(F)cc2)CC1 (configuration not stated)  14.6%
38. CCN(CC)CCCN=Cc1c(O)n(-c2ccc(C)cc2)c(=O)c2ccccc12  13.8%
39. CC(C)=NN1C(=O)c2ccccc2NC1(C)C  13.6%
40. O=C(Nc1cccc2ncccc12)c1ccc(-c2ccc(Cl)cc2Cl)o1  12.7%
41. O=C(CCC(=O)c1ccccc1)NCc1cccc(C(F)(F)F)c1  10.8%
42. O=c1[nH]c(N2CCOCC2)nc2ccccc12  10.7%
43. CCOc1ccccc1C(=O)NCc1ccco1  9%
44. O=[N+]([O-])c1ccc(O)c(/C=N/Nc2ccccc2[N+](=O)[O-])c1  8.78%
45. CCOC(=O)CSc1nc2sc3c(c2c(=O)[nH]1)CC(C)(C)OC3  8.53%
46. CCCCCC(O)(CCN1CCCCC1)c1ccccc1 (configuration not stated)  7.41%
47. COc1ccc(C(=O)Nc2ccccc2C(=O)NCc2ccco2)cc1  5.08%
48. NS(=O)(=O)c1ccc(CNC(=O)c2cnccn2)cc1  3.67%
49. CCOC(=O)N1CCC(N2Cc3cccc(C(=O)Nc4c(C)cccc4CC)c3C2=O)CC1  2.75%
50. CCN(CC(=O)NCc1ccco1)S(=O)(=O)c1ccc(F)cc1  2.62%
51. COc1ccc(Nc2ncnc3ccc(Br)cc23)c(OC)c1  1.32%
52. CCc1cccc(C)c1N(C(=O)Cn1c(CO)nc2ccccc21)C(C)COC (configuration not stated)  0.927%
53. CN(c1ccccc1)S(=O)(=O)c1ccc(NC(=O)COc2ccccc2)cc1  0.845%
54. O=C(O)c1cnn2c(C(F)(F)F)cc(-c3ccccc3)nc12  0.482%
55. C[C@H](NC(=O)C1CC(=O)N(c2ccc3c(c2)OCO3)C1)C(=O)NCc1ccco1 (some centres not stated)  0.347%
56. COc1ccc(-c2nn(-c3ccccc3)cc2/C=C2/SC(=S)N(CCCC(=O)O)C2=O)c(C)c1  0%
57. CCN(CC(=O)NCc1ccc(Cl)cc1)C(=O)CSc1ccccc1  -0.0811%
58. O=C(CN1C(=O)NC2(CCCCC2)C1=O)NCCc1c[nH]c2ccccc12  -0.132%
59. CC(C(=O)NC1CCS(=O)(=O)C1)N1C(=O)/C(=C/c2ccc(Cl)cc2)SC1=S (configuration not stated)  -0.569%
60. Cc1ccc(OCCC(=O)OCC(=O)N2c3ccccc3NC(=O)C2(C)C)cc1  -1.08%
61. Cc1ccc(-n2c(-c3ccc(Cl)cc3)n[nH]c2=S)cc1  -1.55%
62. COc1cc(-c2nnc(NC(=O)C3=COCCO3)o2)cc(OC)c1OC  -2.47%
63. COc1cc(S(=O)(=O)N2CCN=C2c2ccccc2)ccc1Cl  -2.8%
64. CC(C)Cc1nnc(NC(=O)CN2C(=O)NC3(CCCCC3)C2=O)s1  -3.02%
65. Cc1ccc2[nH]c3c(=O)n(Cc4ccccn4)cnc3c2c1  -4.35%
66. O=C(NCC(c1ccco1)N1CCc2ccccc2C1)c1ccccc1Cl (configuration not stated)  -4.98%
67. O=c1ccc2cc(S(=O)(=O)Nc3ccccc3F)ccc2o1  -5.54%
68. NC(=O)Cc1ccc2c(c1)[nH]c1ccccc12  -7.47%
69. COCCOCCn1cnc2ccccc21  -7.76%
70. Cc1ccccc1C(=O)NCC(c1ccco1)N1CCc2ccccc21 (configuration not stated)  -10.7%
71. C=CCNc1ncnc2ccc(Br)cc12  -11.7%
72. CC(C(=O)N(C)CC(=O)Nc1ccccc1C(F)(F)F)N1C(=O)c2ccccc2C1=O (configuration not stated)  -12.6%
73. O=S(=O)(NCc1ccccc1Br)c1ccccc1Br  -12.7%
74. CCC(C(=O)OC)n1cnc2c(oc3ccccc32)c1=O (configuration not stated)  -14.6%
75. COc1ccc(C(=O)NCC(c2ccco2)N2CCc3ccccc32)cc1OC (configuration not stated)  -14.9%
76. O=C(COC(=O)c1cccs1)NCc1cccs1  -16.4%
77. COc1cccc(NC(=O)N2C3CCCC2CC(NC(C)=O)C3)c1 (configuration not stated)  -17.1%
78. CCc1ccc(OCC(=O)N(Cc2ccccc2)C2CCS(=O)(=O)C2)cc1 (configuration not stated)  -19.5%
79. CCC1CCCCN1C(=O)CSc1nc(C)cc(C)n1 (configuration not stated)  -20.6%
80. Cc1nnc(SCC(=O)Nc2ccc(S(=O)(=O)Nc3ccc(Cl)nn3)cc2)s1  -22.5%
81. CC1(C)Oc2ccc3ccc(=O)oc3c2/C(=N/O)C1=O  -23.1%
82. COc1ccc(CCNC(=O)C(=O)NCC2OCCN2S(=O)(=O)c2ccc(F)cc2)cc1OC (configuration not stated)  -24.7%
83. Cc1csc(=O)n1CCC(=O)OCC(=O)NNC(=O)c1ccc(Br)cc1  -26.8%
84. Cc1csc(NC(=S)Nc2cccc(Cl)c2)n1  -84.6%

With `Cc1ccc(C)c(Cn2cnc3c(oc4ccccc43)c2=O)c1` the Potency was 2.08 µM (active).
For `C=C1CCC(N(O)c2cc(C)on2)C(=C)CCC2C1CC2(C)C` (configuration not stated), the Potency was 4.65 µM (active).
In the case of `O=C(Nc1nnc(C2=COCCO2)o1)c1ccc([N+](=O)[O-])s1`, the Potency is reported as 11.7 µM (active).
With `CC1(C(=O)NCCc2c[nH]c3ccccc23)C=CC2(CCCCC2)N1C(=O)c1ccccc1` (configuration not stated) the Potency was 11.7 µM (active).
In the case of `CC(=O)c1ccc(NC(=O)Nc2ccc([N+](=O)[O-])cc2C)cc1`, the Potency is reported as 9.28 µM (active).
With `O=C(NCc1ccco1)c1ccc(CS(=O)(=O)Cc2ccc(F)cc2)o1` the Potency was 8.28 µM (active).
For `CCOCN(C(=O)Cn1c(C(C)O)nc2ccccc21)c1c(C)cccc1CC` (configuration not stated), the Potency was 8.28 µM (active).
With `Cc1csc(NC(=O)c2ccc(-c3ccc(Cl)cc3Cl)o2)n1` the Potency was 4.65 µM (active).
With `COc1ccc(-n2c(O)c(C=NCC(c3ccco3)N3CCCC3)c3ccccc3c2=O)cc1OC` (configuration not stated) the Potency was 10.4 µM (active).
With `CC1CCN(C2=NC(=O)/C(=C/c3cn[nH]c3-c3ccccc3)S2)CC1` the Potency was 13.1 µM (active).
With `Cc1ccc(NS(=O)(=O)c2ccc(N/N=C/c3ccccc3OCC(=O)O)c([N+](=O)[O-])c2)c(C)c1` the Potency was 9.28 µM (active).
In the case of `CN(c1ccccc1)S(=O)(=O)c1cccc(NC(=O)Cc2c(F)cccc2Cl)c1`, the Potency is reported as 14.7 µM (active).
In the case of `Nc1ccc(Nc2ccccc2)cc1`, the Potency is reported as 9.28 µM (active).
For `CC1(C)CC2CC(C)(CN2c2ncnc3ccc(Br)cc23)C1` (configuration not stated), the Potency was 16.5 µM (active).
For `O=C(COC(=O)c1ccc(Cl)nc1)NCc1cccs1`, the Potency was 2.33 µM (active).
For `O=C(NCc1ccco1)c1cnn2c(C(F)(F)F)cc(-c3ccco3)nc12`, the Potency was 1.65 µM (active).
In the case of `CCC1CCCCN1C(=O)CSc1nc2c(c(=O)n1C)SC(C)C2` (configuration not stated), the Potency is reported as 1.47 µM (active).
In the case of `COc1cc(C(=O)NCC(c2ccco2)N2CCCC2)ccc1OCc1ccccc1` (configuration not stated), the Potency is reported as 2.62 µM (active).
With `CC1Cc2ccccc2N1S(=O)(=O)c1cccc(C(=O)NCC(c2ccco2)N2CCCC2)c1` (configuration not stated) the Potency was 1.85 µM (active).
In the case of `COc1ccc(CCN2CNc3c(c(=O)n(C)c(=O)n3C)C2)cc1OC`, the Potency is reported as 13.1 µM (active).
In the case of `Cc1cc2ncn(CCCCOc3ccccc3)c2cc1C`, the Potency is reported as 14.7 µM (active).
With `CCC1(C)Cc2c(sc3nc(SC)[nH]c(=O)c23)CO1` (configuration not stated) the Potency was 9.28 µM (active).

`Cc1cc([N+](=O)[O-])ccc1NC(=O)c1ccc(NC(=O)C(C)C)cc1` showed an activity change, negative = inhibition of 18% [at 5.75 µM].
